# Measured values published in the supplement of paper PMC9135407.
# Where “and” joins values, the source holds several entries; their conditions need not be identical. Identical values can stand only once. Counter-ions that a name gives are not always drawn. About 620 (11%) of roughly 5,800 compounds showed activity. What follows is part of a selection rich in actives, with near analogues and random picks from the rest. Unmarked numbers belong to inactive results.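 How the source made its calls: active = score above a cut-off or among the top three wells of a plate; in these data no inactive exceeds 0.85.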
# System: primary human hepatic stellate cells (donor 1)
# Assay: scaled lipid accumulation score (0 = DMSO-like, 1 = nortriptyline-like); higher = stronger HSC inactivation (lipid re-accumulation), active = hit call of the paper
# Conditions: 48 h
# [1] = library stock concentration: 10 mM
# [2] = library stock concentration: 3.33 mM
# [3] = library stock concentration: 1 mM
structure (smiles),measurement,setting,value
"Nc1ncnc2c1ncn2[C@@H]1O[C@@H]2COP(=O)(O)O[C@H]2[C@H]1O [Adenosine 3',5'-cyclic monophosphate]",scaled lipid accumulation score,[1],0.281
NC(C(=O)O)C(O)C(=O)O (racemic) [DL-threo-beta-hydroxyaspartic acid],scaled lipid accumulation score,[1],≤ -0.07
O=C[C@@H]1CCCN1C(=O)[C@@H]1CCCN1C(=O)OCc1ccccc1 [Z-prolyl-prolinal],scaled lipid accumulation score,library stock concentration: 15.1 mM,0.107
CO/N=C(\C(=O)N[C@@H]1C(=O)N2C(C(=O)O)=C(CSC(=O)c3ccco3)CS[C@H]12)c1csc(N)n1,scaled lipid accumulation score,[1],≤ 0
CO/N=C(\C(=O)N[C@@H]1C(=O)N2C(C(=O)O)=C(CSC(=O)c3ccco3)CS[C@H]12)c1csc(N)n1 [Ceftiofur HCl],scaled lipid accumulation score,[2],0.015
same,scaled lipid accumulation score,[1],≤ 0
CC[C@H]1OC(=O)[C@H](C)[C@@H](O[C@H]2C[C@@](C)(OC)[C@@H](O)[C@H](C)O2)[C@H](C)[C@@H](O[C@@H]2O[C@H](C)C[C@H](NC)[C@H]2O)[C@](C)(O)C[C@@H](C)CN(C)[C@H](C)[C@@H](O)[C@]1(C)O,scaled lipid accumulation score,[1],0.363
Cc1ccc2c(c1)C(=O)C1(O)CCN(c3ccccc3)C1=N2 (centres undefined) [Blebbistatin],scaled lipid accumulation score,library stock concentration: 17.1 mM,0.072
Cc1ccc2c(c1)C(=O)C1(O)CCN(c3ccccc3)C1=N2 (centres undefined),scaled lipid accumulation score,[3],≤ 0
same,scaled lipid accumulation score,[1],≤ -0.006
"CCCCC[C@H](O)/C=C/[C@@H]1[C@@H](C/C=C\CCCCCC(=O)O)[C@@H](O)C[C@H]1O [1a,1b-dihomo Prostaglandin F2.alpha.]",scaled lipid accumulation score,[3],≤ 0
"CCCCC(C)(C)[C@H](O)/C=C/[C@H]1C=CC(=O)[C@@H]1CCCCCCC(=O)O [16,16-dimethyl Prostaglandin A1]",scaled lipid accumulation score,[3],≤ 0
CCCCCCCC/C=C/CCCCCCCC(=O)O [Elaidic Acid],scaled lipid accumulation score,[3],≤ 0
Cl.C(=C\CCNC)(/c1c(cccc1)CC2)\c3c2cccc3 [Nortriptyline hydrochloride],scaled lipid accumulation score,,1.13 (active)
CNCCC=C1c2ccccc2CCc2ccccc21 [Nortriptyline],scaled lipid accumulation score,[1],0.72
CNCCC=C1c2ccccc2CCc2ccccc21.Cl,scaled lipid accumulation score,[1],1.02 (active)
C(=C/CCNC)(/c1c(cccc1)CC2)\c3c2cccc3 [Nortriptyline],scaled lipid accumulation score,library stock concentration: 7.6 mM,0.971 (active)
c1ccc(\C(\c2c3cccc2)=C\CCNC)c(C=C3)c1 [Norcyclobenzaprine],scaled lipid accumulation score,,1.13 (active)
OCc1ccccc1,scaled lipid accumulation score,[1],≤ 0
CC(=O)N[C@@H](Cc1c[nH]c2ccccc12)C(N)=O [Acetyltryptophanamide],scaled lipid accumulation score,[1],≤ 0
COc1ccc2c(Oc3ccc(NC(=O)c4c(C)n(CC(C)(C)O)n(-c5ccccc5)c4=O)nc3)ccnc2c1,scaled lipid accumulation score,[2],≤ 0
same,scaled lipid accumulation score,[1],≤ 0
C[C@H](Cc1ccc(O)c(O)c1)[C@@H](C)Cc1ccc(O)c(O)c1,scaled lipid accumulation score,[1],≤ -0.055
COCCCN1CCC(NC(=O)c2cc(Cl)c(N)c3c2OCC3)CC1 [Prucalopride Succinat],scaled lipid accumulation score,[2],0.028
same,scaled lipid accumulation score,[1],0.03
COCCCN1CCC(NC(=O)c2cc(Cl)c(N)c3c2OCC3)CC1 [Prucalopride],scaled lipid accumulation score,[2],≤ 0
same,scaled lipid accumulation score,[1],≤ 0
CC1(C)O[C@H]2CC(=O)OC[C@]23[C@H]2CC[C@@]4(C)[C@H](c5ccoc5)OC(=O)[C@H]5O[C@]54[C@]2(C)C(=O)C[C@@H]13 [Limonin],scaled lipid accumulation score,[2],≤ 0
same,scaled lipid accumulation score,[1],0.008
O=C(O)CCC/C=C/C[C@@H]1[C@@H](CC[C@@H](O)CCc2ccccc2)[C@H](O)C[C@@H]1O [5-trans Latanoprost (free acid)],scaled lipid accumulation score,[3],≤ 0
O=C1O[C@H]([C@@H](O)CO)C([O-])=C1O.[Na+] [Sodium ascorbate],scaled lipid accumulation score,[2],≤ 0
same,scaled lipid accumulation score,[1],≤ -0.001
CCCCC[C@H](O)/C=C/[C@H]1C(=O)C[C@H](O)[C@@H]1C/C=C\CCCC(=O)OCC(O)CO (some centres undefined) [Prostaglandin D2-1-glyceryl ester],scaled lipid accumulation score,[3],≤ 0
CN1C(=O)C(Cc2c[nH]c3ccccc23)NC1=S (centres undefined) [Necrostatin-1],scaled lipid accumulation score,library stock concentration: 80 uM,0.008
same,scaled lipid accumulation score,library stock concentration: 400 uM,≤ 0
same,scaled lipid accumulation score,library stock concentration: 2 mM,≤ 0
same,scaled lipid accumulation score,[2],≤ -0.009 and ≤ 0
same,scaled lipid accumulation score,[1],≤ 0 and 0.03
CCCc1c(OCCCCc2nnn[nH]2)ccc(C(C)=O)c1O,scaled lipid accumulation score,[3],≤ 0 and ≤ -0.021
same,scaled lipid accumulation score,[1],0.011
COc1cc2c(cc1OC)-c1c/c(=N\c3c(C)cc(C)cc3C)n(C)c(=O)n1CC2 [Trequinsin],scaled lipid accumulation score,library stock concentration: 4.9 mM,0.164
same,scaled lipid accumulation score,library stock concentration: 12.3 mM,0.244
COc1cc2c(cc1OC)-c1c/c(=N\c3c(C)cc(C)cc3C)n(C)c(=O)n1CC2 [Trequinsin hydrochloride],scaled lipid accumulation score,[1],0.494 and 0.174
C#CC(N)CCC(=O)O (centres undefined) [gamma-Acetylinic GABA],scaled lipid accumulation score,[1],0.037
"C1CCC2(CC1)CCNCC2 [4,4-Pentamethylenepiperidine hydrochloride]",scaled lipid accumulation score,[1],0.028
CCCCCCCCCCCCCCCCCCCCCC(=O)NCCS(=O)(=O)O [N-Docosanoyl Taurine],scaled lipid accumulation score,[3],≤ 0
C(=C/CCNC)(/c1c2cccc1)\c3c(cccc3)CC2.Cl [Nortriptyline hydrochloride],scaled lipid accumulation score,[1],1.04 (active)
N[C@H]1CCN(O)C1=O,scaled lipid accumulation score,[1],≤ 0
NCc1cccc2ccncc12 [8-Isoquinoline methanamine (hydrochloride)],scaled lipid accumulation score,[3],0.003
CCCCCCNC(=O)Nc1ccc(S(=O)(=O)Nc2ccc(CCNC[C@H](O)COc3ccc(O)cc3)cc2)cc1,scaled lipid accumulation score,[1],0.462
O=C(O)CCCCCC[C@H]1C(=O)C[C@@H](O)[C@@H]1/C=C/[C@@H](O)Cc1ccccc1 [16-phenyl tetranor Prostaglandin E1],scaled lipid accumulation score,[3],0.017
CCCCCCCCCCCCCCCC(=O)OC[C@H](COP(=O)([O-])OCC[N+](C)(C)C)OC(=O)CCCC(=O)/C=C/C(=O)O,scaled lipid accumulation score,[3],0.034
O=C1C(Cl)=C(N2CCOCC2)C(=O)N1c1ccc(Cl)c(Cl)c1,scaled lipid accumulation score,[2],≤ -0.009
same,scaled lipid accumulation score,[1],≤ 0
